From PubChem BioAssay
In the library only some 18% were active in any assay of this set; here they are far more common.
TGFb inhibitor = blocks TGF-b signaling; HepG2 CAGA-GFP TGF-b/SMAD3 reporter, GFP fluorescence, 18 h; TGF-beta stimulated, 500 pg/mL final; Potency, µM (doses to about 46.1 µM), usual class: inhibitors; actives 1.2% (n = 410,000); note: nearly all actives have a fitted effect of over 65% in size
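TGF-beta reporter screen: HEPG2 CAGA-GFP, 1% FBS, 500 pg/mL TGF-beta final, 18 h; per-cell GFP summed per well; curves fitted and categorized by class.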
IL1B secr inh = blocks inflammasome-driven IL-1 beta release; THP-1 LPS/ATP IL-1B secretion, AlphaLISA, 16 h; stronger effect = lower value; activity change, % at 57.5 µM; actives 4.7% (n = 360,000); in the data active = activity change below about -50%; inconclusive = mostly about -30% to -49%
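THP-1 cells pretreated 1 hr with compounds (up to 57.5 uM final), then stimulated with LPS (250 ng/mL final) plus ATP (1.25 mM final); secreted IL-1B measured by AlphaLISA after 16 hr, decreased signal indicating inhibition.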
HepG2 viability = HepG2 cytotoxicity, counter-screen for TGF-b inhibitors; HepG2 CAGA-GFP viability, ATP luminescence, 18 h; Potency, µM (highest dose often 46.1 µM), hits mostly cytotoxic; actives 0.76% (n = 410,000)
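CellTiter-Glo luminescence gave cytotoxicity after 18 hours at 37 degrees C. The cells were HepG2 CAGA-GFP in 1% FBS DMEM, stimulated with 500 pg/mL TGF-beta after compound addition. %Activity was normalised to no-cell wells (complete cell-killing) and DMSO (no toxicity), and curves were fitted and classified.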
TDP1 block = inhibitors of human tyrosyl-DNA phosphodiesterase TDP1 | Q9NUW8 | recombinant TDP1, AlphaScreen DNA substrate cleavage | Potency, µM (doses to about 130 µM), actives largely listed as inhibitors | actives 0.28% (n = 350,000) | AID 485290; note: nearly all actives have a fitted effect of over 40% in size
Target sequence (Q9NUW8 whole entry, looked up): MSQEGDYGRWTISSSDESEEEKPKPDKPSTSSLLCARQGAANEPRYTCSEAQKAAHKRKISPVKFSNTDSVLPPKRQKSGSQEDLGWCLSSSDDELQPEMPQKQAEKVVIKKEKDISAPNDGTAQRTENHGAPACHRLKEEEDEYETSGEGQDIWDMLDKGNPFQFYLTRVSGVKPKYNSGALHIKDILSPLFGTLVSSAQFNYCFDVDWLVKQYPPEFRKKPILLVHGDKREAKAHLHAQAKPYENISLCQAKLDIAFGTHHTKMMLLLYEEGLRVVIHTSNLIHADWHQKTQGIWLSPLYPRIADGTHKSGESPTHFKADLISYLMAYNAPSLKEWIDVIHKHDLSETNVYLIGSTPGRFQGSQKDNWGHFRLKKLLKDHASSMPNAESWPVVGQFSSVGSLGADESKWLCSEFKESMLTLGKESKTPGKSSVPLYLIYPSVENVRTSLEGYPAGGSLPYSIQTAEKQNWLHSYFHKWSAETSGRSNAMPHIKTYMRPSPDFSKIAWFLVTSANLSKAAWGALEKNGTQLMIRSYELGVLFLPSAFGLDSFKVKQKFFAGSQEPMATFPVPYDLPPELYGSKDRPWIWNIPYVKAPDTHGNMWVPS
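AlphaScreen read-out: signal falls as enzyme removes the 3' tyrosine-FITC from a 5'-biotinylated DNA oligo (15 nM, 5 min, RT). Enzyme was E. coli-made recombinant Tdp1 at 1 nM, exposed to compound for 15 min beforehand; beads 10 ug/ml, 10 min.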
DT40 TDP1 CPT = growth inhibition of DT40 Tdp1-/-;hTDP1 cells with camptothecin (screen for TDP1 inhibitors) | chicken DT40 Tdp1-/-;hTDP1 cells + 20 nM CPT, ATP luminescence, 48 h | Potency, µM (doses to about 46.2 µM), actives largely listed as inhibitors | actives 12% (n = 420,000); note: nearly all actives have a fitted effect of over 55% in size
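Chicken DT40 Tdp1-/- cells stably complemented with human TDP1 were seeded at 400 cells/well in medium containing 20 nM camptothecin, exposed to pin-transferred compounds, and grown at 37 °C for at least 48 hr. Viability was read as ATP luminescence.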
TDP1 cell noCPT = qHTS for Inhibitors of human tyrosyl-DNA phosphodiesterase 1 (TDP1): qHTS in cells in absence of CPT; Potency, µM (doses to about 46.2 µM), hits mostly inhibitors; AID 686978, 2013; actives 15% (n = 420,000); DT40 Tdp1-/- hTDP1 cells, no CPT, ATP luminescence, 48 h; note: nearly all actives have a fitted effect of over 55% in size
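Chicken DT40 Tdp1-/- cells stably complemented with human TDP1 were seeded at 400 cells/well with DMSO in place of 20 nM camptothecin. After compound pinning, cells grew at least 48 hr at 37 °C; viability read by CellTiter-Glo luminescence.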
Numbers stand for hits; i = inactive; ? = inconclusive; nt = no result given; [ ] = remark or other dose. Unless noted, calls come from the whole dose curve; as a rule, active = well fitted curve in the direction sought with a large enough effect; inconclusive = small, poorly fitted or top-dose-only effect, or another doubt; inactive = no such curve, though single readings can be large; an effect the other way counts as inactive or inconclusive.

SMILES	TGFb inhibitor	IL1B secr inh	HepG2 viability	TDP1 block	DT40 TDP1 CPT	TDP1 cell noCPT
COc1cc(-c2nnc(-c3ccc(N4CCOCC4)cc3)o2)cc(OC)c1OC	i	?	i	i	6.5µM	5.8µM
COc1ccc2c(c1)c(=O)oc1cc(OCC(=O)N3CCCC(C)C3)ccc12 (stereo not given)	i	i	i	nt	?	13µM
O=C(NC1CCCCC1)C(c1ccc(F)cc1)N(Cc1ccco1)C(=O)Cn1nnc2ccccc21 (stereo not given)	i	i	i	i	i	i
CCOCCn1ccc2c(OCC(=O)Nc3ccccc3OC)cccc2c1=O	i	-60	i	i	?	?
NC(Cc1ccccc1)c1csc(NC(=O)Nc2ccccc2Oc2ccccc2)n1 (stereo not given)	?	?	i	nt	i	21µM
Cn1c(=O)n(C)c2cc(NS(=O)(=O)c3ccccc3)c(NCc3ccccc3)cc21	i	nt	i	i	15µM	?
Cc1ccc(CNc2nc(CN3CCN(C=O)CC3)nc3ccccc23)o1	nt	nt	nt	nt	i[9.04 µM]	i
COc1cc2c(-c3cc(Br)ccc3O)nc3c(c(C)nn3-c3ccccc3)c2cc1OC	i	nt	i	i[12.3 µM]	?	i
Cc1nnc(SC(C)C(=O)N2CCc3ccccc32)s1 (stereo not given)	i	i	i	i	i	i
CCOC(=O)c1cc(S(=O)(=O)N2CCc3ccccc32)cn1C	i	i	i	i	?	2.31µM
CC(=O)c1ccc(S(=O)(=O)Nc2ccc(C(=O)NCC(c3ccco3)N3CCCC3)cc2)cc1 (stereo not given)	i	i	i	nt	i	i
COc1ccc(CCNC(=O)CS(=O)Cc2nc(-c3ccc(C)cc3)oc2C)c(OC)c1 (stereo not given)	i	nt	i	i	?	?
O=C1Nc2ccccc2-n2nnnc2C1N1CCN(c2ccc(C(F)(F)F)cc2[N+](=O)[O-])CC1 (stereo not given)	nt	i	nt	nt	23µM	16µM
COc1ccc(C(=O)NCC(c2ccco2)N2CCOCC2)cc1 (stereo not given)	i	i	i	nt	i	i
O=C(c1ccc(Br)cc1)N1CCCc2ccccc21	i	i	i	i	i	?
COc1ccc(N2CC(NC(=O)c3ccc(OC(C)C)cc3)CC2=O)cc1 (stereo not given)	i	nt	i	i	i	?
CC(=O)N1CCc2c(sc3c2c(=O)n(-c2ccc(F)cc2)c(=O)n3Cc2cc(C)ccc2C)C1	i	nt	i	i	i	i
OC(c1ccccc1)c1nc(-c2ccc(F)c(Cl)c2)cs1 (stereo not given)	i	i	i	nt	16.4µM	i
CCCn1c(-c2ccc(F)cc2)nc2c(NCCN(C(C)C)C(C)C)nc(C)nc21	nt	nt	nt	i	nt	nt
O=C(/C=C/c1cc2ccccc2o1)c1ccccc1O	?	-102.0	i	i	i	?
CCOC(=O)N1CCN(Cc2nc3cc(NC(=O)CC(C)C)ccc3n2C)CC1	i	i	i	nt	i	?
COc1cccc(Cn2c(=O)n(CC3CCC(C(=O)N4CCOCC4)CC3)c(=O)c3sccc32)c1 (stereo not given)	i	nt	i	i	?	20.6µM
CS(=O)(=O)c1ccc(NC(=O)CN2C(=O)C3CCCCC3C2=O)cc1 (stereo not given)	i	i	i	i	i	i
C/C=C/c1ccc2c(c1)O[C@H](CN(C)C(=O)NC1CCCC1)[C@H](C)CN([C@H](C)CO)S2(=O)=O	i	i	i	nt	18.4µM	20.6µM
O=C(O)CSCC(=O)N1CCN(c2nc3cc(Cl)ccc3s2)CC1	i	i	i	nt	i	i
SMILES	TGFb inhibitor	IL1B secr inh	HepG2 viability	TDP1 block	DT40 TDP1 CPT	TDP1 cell noCPT
COc1cc(CN2CCN(S(=O)(=O)c3ccc(NC(C)=O)cc3)CC2)cc(OC)c1OC	i	nt	i	i	nt	nt
Cc1ccc(NC(=O)COc2ccc(Br)cc2CO)cc1S(=O)(=O)N1CCOCC1	?	i	i	i	?	18µM
CN1CCN(C2=Nc3c(Cl)cc(Cl)c4cccc2c34)CC1	?	-53.3	i	i	?	20.6µM
COc1ccc(NCc2cccn2-c2nnc(N3CCC(C)CC3)s2)c(OC)c1	i	nt	i	i	?	16.4µM
Cn1cc(/C(Cc2ccccc2)=N\O)c2ccccc21	i	i	i	i	23µM	16µM
CCc1ccc(Sc2cc(C(=O)NC(C)CC)c3ccccc3n2)cc1 (stereo not given)	i	nt	i	i	16µM	16µM
N#CC(C#N)=C1c2cc(S(=O)(=O)NCCO)ccc2-c2ccc(S(=O)(=O)NCCO)cc21	i	?	i	nt	13µM	?
C[C@H](c1ccccc1)n1nnc(COCc2ccccc2)c1C#CCOCc1ccccc1	?	i	i	i	?	?
